Experimental data: PubChem BioAssay (NCATS)
Inconclusive results are not listed. Active and inactive are the calls of the source. Calls follow the shape of the dose curve; as a rule, active = well fitted inhibition curve with a large enough effect; inconclusive = small, poorly fitted or top-dose-only effect; inactive = flat fitted curve, though single readings scatter.

Legend:
[1] = qHTS profiling for inhibitors of Plasmodium falciparum proliferation (AID 504749);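 also: 0% = DMSO vehicle and full inhibition = artemisinin control; nearly all actives have a fitted effect of over 60% in size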; conditions: P. falciparum in erythrocytes, SYBR Green DNA, 72 h
Summary of the method: (§1)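 Each compound contacts P. falciparum-infected red blood cells for 72 h at 37 C; lysis buffer (Tris, EDTA, saponin, Triton X, SYBR Green I) is added and fluorescence measured next morning; values normalized to controls.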

[2] = test system: 3D7; assay: as above; conditions: P. falciparum in erythrocytes, SYBR Green DNA, 72 h; series mostly up to 28.7 µM
Summary of the method: as §1

[3] = test system: 7G8; assay: as above; conditions: P. falciparum in erythrocytes, SYBR Green DNA, 72 h; series mostly up to 28.7 µM
Summary of the method: as §1

[4] = test system: AA1029; assay: as above; conditions: P. falciparum in erythrocytes, SYBR Green DNA, 72 h; series mostly up to 28.7 µM
Summary of the method: as §1

[5] = test system: AS120; assay: as above; conditions: P. falciparum in erythrocytes, SYBR Green DNA, 72 h; series mostly up to 28.7 µM
Summary of the method: as §1

[6] = test system: ATS189; assay: as above; conditions: P. falciparum in erythrocytes, SYBR Green DNA, 72 h; series mostly up to 28.7 µM
Summary of the method: as §1

[7] = test system: ATS95; assay: as above; conditions: P. falciparum in erythrocytes, SYBR Green DNA, 72 h; series mostly up to 28.7 µM
Summary of the method: as §1

[8] = test system: C2A; assay: as above; conditions: P. falciparum in erythrocytes, SYBR Green DNA, 72 h; series mostly up to 28.7 µM
Summary of the method: as §1

[9] = test system: CP185; assay: as above; conditions: P. falciparum in erythrocytes, SYBR Green DNA, 72 h; series mostly up to 28.7 µM
Summary of the method: as §1

[10] = test system: CP191; assay: as above; conditions: P. falciparum in erythrocytes, SYBR Green DNA, 72 h; series mostly up to 28.7 µM
Summary of the method: as §1

[11] = test system: CP192; assay: as above; conditions: P. falciparum in erythrocytes, SYBR Green DNA, 72 h; series mostly up to 28.7 µM
Summary of the method: as §1

[12] = test system: CP194; assay: as above; conditions: P. falciparum in erythrocytes, SYBR Green DNA, 72 h; series mostly up to 28.7 µM
Summary of the method: as §1

[13] = test system: CP203; assay: as above; conditions: P. falciparum in erythrocytes, SYBR Green DNA, 72 h; series mostly up to 28.7 µM
Summary of the method: as §1

[14] = test system: CP211; assay: as above; conditions: P. falciparum in erythrocytes, SYBR Green DNA, 72 h; series mostly up to 28.7 µM
Summary of the method: as §1

[15] = test system: CP217; assay: as above; conditions: P. falciparum in erythrocytes, SYBR Green DNA, 72 h; series mostly up to 28.7 µM
Summary of the method: as §1

[16] = test system: CP237; assay: as above; conditions: P. falciparum in erythrocytes, SYBR Green DNA, 72 h; series mostly up to 28.7 µM
Summary of the method: as §1

[17] = test system: CP238; assay: as above; conditions: P. falciparum in erythrocytes, SYBR Green DNA, 72 h; series mostly up to 28.7 µM
Summary of the method: as §1

[18] = test system: CP247; assay: as above; conditions: P. falciparum in erythrocytes, SYBR Green DNA, 72 h; series mostly up to 28.7 µM
Summary of the method: as §1

[19] = test system: CP201; assay: as above; conditions: P. falciparum in erythrocytes, SYBR Green DNA, 72 h; series mostly up to 28.7 µM
Summary of the method: as §1

[20] = test system: CP215; assay: as above; conditions: P. falciparum in erythrocytes, SYBR Green DNA, 72 h; series mostly up to 28.7 µM
Summary of the method: as §1

[21] = at 28.7 µM (top of the series), parasite line A
[22] = at 28.7 µM (top of the series), parasite line B

NNc1nnc(NN)c2ccccc12
inactive: activity, negative = inhibition [1, 21] 11.4% | activity, negative = inhibition [1, 22] 18.1% | Potency [2] | Potency [3] | Potency [4] | Potency [5] | Potency [6] | Potency [7] | Potency [8] | Potency [9] | outcome [10] | outcome [11] | outcome [12] | Potency [13] | outcome [14] | outcome [15] | Potency [16] | Potency [17] | Potency [18]

O=C(O)c1ccc(OCCCOc2ccc(C(=O)O)cc2)cc1
inactive: activity, negative = inhibition [1, 21] 0.28% | activity, negative = inhibition [1, 22] 9.9% | Potency [2] | Potency [3] | Potency [4] | Potency [5] | Potency [6] | Potency [7] | Potency [8] | Potency [9] | outcome [10] | outcome [11] | outcome [12] | outcome [19] | outcome [14] | Potency [20] | outcome [15] | Potency [16] | Potency [17] | Potency [18]

Cc1c(Cn2ccnc2)c2ccccc2n1CCC(=O)O
inactive: activity, negative = inhibition [1, 21] 14.7% | activity, negative = inhibition [1, 22] 0.623% | Potency [2] | Potency [3] | Potency [4] | Potency [5] | Potency [6] | Potency [7] | Potency [8] | Potency [9] | outcome [10] | outcome [11] | outcome [12] | outcome [19] | outcome [14] | Potency [20] | outcome [15] | Potency [16] | Potency [17] | Potency [18]

CCCCCCCCCCCCCCCCCCO
inactive: activity, negative = inhibition [1, 21] 2.93% | activity, negative = inhibition [1, 22] 2.31% | Potency [2] | Potency [3] | Potency [4] | Potency [5] | Potency [6] | Potency [7] | Potency [8] | Potency [9] | outcome [10] | outcome [11] | outcome [12] | outcome [19] | outcome [14] | Potency [20] | outcome [15] | Potency [16] | Potency [17] | Potency [18]

CC(=O)Nc1ccccc1
inactive: activity, negative = inhibition [1, 21] 1.91% | activity, negative = inhibition [1, 22] -0.613% | Potency [2] | Potency [3] | Potency [4] | Potency [5] | Potency [6] | Potency [8] | Potency [9] | outcome [10] | outcome [11] | outcome [12] | outcome [19] | Potency [13] | outcome [14] | Potency [20] | outcome [15] | Potency [16] | Potency [17] | Potency [18]

CCc1nnc(NS(=O)(=O)c2ccc(N)cc2)s1
inactive: activity, negative = inhibition [1, 21] 10.2% | activity, negative = inhibition [1, 22] 10.5% | Potency [2] | Potency [3] | Potency [4] | Potency [5] | Potency [6] | Potency [7] | Potency [8] | Potency [9] | outcome [10] | outcome [11] | outcome [12] | outcome [19] | outcome [14] | Potency [20] | outcome [15] | Potency [16] | Potency [17] | Potency [18]

CC(N)CCCC(C)(C)O (configuration not stated)
inactive: activity, negative = inhibition [1, 21] 12.5% | activity, negative = inhibition [1, 22] -7.47% | Potency [2] | Potency [3] | Potency [4] | Potency [5] | Potency [6] | Potency [7] | Potency [8] | Potency [9] | outcome [10] | outcome [11] | outcome [12] | outcome [19] | outcome [14] | Potency [20] | outcome [15] | Potency [16] | Potency [17] | Potency [18]

CC[N+](C)(CC)CCOC(=O)C1c2ccccc2Oc2ccccc21
inactive: activity, negative = inhibition [1, 21] -12.5% | activity, negative = inhibition [1, 22] -20.9% | Potency [2] | Potency [3] | Potency [4] | Potency [5] | Potency [6] | Potency [7] | Potency [8] | Potency [9] | outcome [11] | outcome [12] | outcome [19] | Potency [13] | outcome [14] | Potency [20] | outcome [15] | Potency [16] | Potency [18]

Cc1cc(C)nc(NS(=O)(=O)c2ccc(N)cc2)n1
inactive: activity, negative = inhibition [1, 21] 7.93% | activity, negative = inhibition [1, 22] 10.9% | Potency [2] | Potency [3] | Potency [4] | Potency [5] | Potency [6] | Potency [7] | Potency [8] | Potency [9] | outcome [10] | outcome [11] | outcome [12] | outcome [19] | outcome [14] | Potency [20] | outcome [15] | Potency [16] | Potency [17] | Potency [18]

COC(=O)c1ccc(O)cc1
inactive: activity, negative = inhibition [1, 21] 3.79% | activity, negative = inhibition [1, 22] 9.44% | Potency [2] | Potency [3] | Potency [4] | Potency [5] | Potency [6] | Potency [7] | Potency [8] | Potency [9] | outcome [10] | outcome [11] | outcome [12] | outcome [19] | outcome [14] | Potency [20] | outcome [15] | Potency [16] | Potency [17] | Potency [18]

CCN(CC)CC1CCCCN1CC(=O)N1c2ccccc2C(=O)Nc2cccnc21 (configuration not stated)
inactive: activity, negative = inhibition [1, 21] 6.16% | activity, negative = inhibition [1, 22] 1.05% | Potency [2] | Potency [3] | Potency [4] | Potency [5] | Potency [6] | Potency [7] | Potency [8] | Potency [9] | outcome [10] | outcome [11] | outcome [12] | outcome [19] | Potency [20] | outcome [15] | Potency [16] | Potency [17] | Potency [18]

NC(N)=NS(=O)(=O)c1ccc(N)cc1
inactive: activity, negative = inhibition ([1]; at 12.8 µM (top of the series), parasite line A) 8.93% | activity, negative = inhibition ([1]; at 12.8 µM (top of the series), parasite line B) 8.43% | Potency [2] | Potency [3] | Potency [4] | Potency [5] | Potency [6] | Potency [8] | Potency [9] | outcome [10] | outcome [11] | outcome [12] | outcome [19] | Potency [13] | outcome [14] | Potency [20] | outcome [15] | Potency [16] | Potency [17] | Potency [18]

Nc1ccc(S(=O)(=O)c2ccc(N)cc2)cc1
inactive: activity, negative = inhibition [1, 21] 2.8% | activity, negative = inhibition [1, 22] 7.07% | Potency [2] | Potency [4] | Potency [5] | Potency [6] | Potency [7] | Potency [8] | Potency [9] | outcome [10] | outcome [11] | outcome [12] | outcome [19] | Potency [13] | outcome [14] | Potency [20] | outcome [15] | Potency [16] | Potency [17] | Potency [18]
